Screening results (PubChem BioAssay)
Most compounds without a hit are left out; they make up all but 19% or so of the library.
TDP1 block: TDP1 (human) enzyme inhibition. Potency, µM (doses to about 130 µM), most hits filed as inhibitors. Q9NUW8. 350,000 compounds, 0.28% hits. recombinant TDP1, AlphaScreen DNA substrate cleavage; also: nearly all actives have a fitted effect of over 40% in size
Target sequence (Q9NUW8 whole entry, looked up): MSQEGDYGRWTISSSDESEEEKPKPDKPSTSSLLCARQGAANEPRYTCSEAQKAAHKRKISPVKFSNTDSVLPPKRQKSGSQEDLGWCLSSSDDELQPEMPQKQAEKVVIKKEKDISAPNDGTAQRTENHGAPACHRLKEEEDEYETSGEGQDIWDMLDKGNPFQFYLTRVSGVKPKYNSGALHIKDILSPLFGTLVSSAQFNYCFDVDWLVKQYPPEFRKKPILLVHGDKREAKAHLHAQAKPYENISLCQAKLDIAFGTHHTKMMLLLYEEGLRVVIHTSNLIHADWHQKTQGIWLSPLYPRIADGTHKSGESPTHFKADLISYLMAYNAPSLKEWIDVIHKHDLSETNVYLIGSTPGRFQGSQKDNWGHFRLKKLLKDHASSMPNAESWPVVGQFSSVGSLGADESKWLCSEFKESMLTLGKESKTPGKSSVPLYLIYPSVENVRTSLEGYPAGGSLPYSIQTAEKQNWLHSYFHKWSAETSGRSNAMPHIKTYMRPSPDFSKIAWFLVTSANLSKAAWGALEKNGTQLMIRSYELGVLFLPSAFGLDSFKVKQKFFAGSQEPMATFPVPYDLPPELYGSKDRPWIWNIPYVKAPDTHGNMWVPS
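Signal: AlphaScreen proximity between streptavidin donor and anti-FITC acceptor beads on intact substrate. Reaction: Tdp1 1 nM, substrate 15 nM final, 5 min RT after 15 min compound preincubation.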
DT40 TDP1 no CPT: qHTS for Inhibitors of human tyrosyl-DNA phosphodiesterase 1 (TDP1): qHTS in cells in absence of CPT | DT40 Tdp1-/- hTDP1 cells, no CPT, ATP luminescence, 48 h | Potency, µM (highest dose often 46.2 µM), usual class: inhibitors | 420,000 compounds, 15% hits | AID 686978, 2013; also: nearly all actives have a fitted effect of over 55% in size
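Chicken DT40 Tdp1-/- cells complemented with human TDP1, screened without camptothecin (DMSO vehicle only), 400 cells/well. Compounds pin-transferred, cells incubated at 37 °C for at least 48 hr. Growth read as ATP-dependent luminescence (CellTiter-Glo, 30 min at RT).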
HepG2 tox-1: kills HepG2 cells in TGF-b inhibitor counter-screen; HepG2 CAGA-GFP viability, ATP luminescence, 18 h; Potency, µM (highest dose often 46.1 µM), actives largely listed as cytotoxic; 410,000 compounds, 0.76% hits
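CellTiter-Glo luminescence gave cytotoxicity after 18 hours at 37 degrees C. The cells were HepG2 CAGA-GFP in 1% FBS DMEM, stimulated with 500 pg/mL TGF-beta after compound addition. %Activity was normalised to no-cell wells (complete cell-killing) and DMSO (no toxicity), and curves were fitted and classified.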
DT40 TDP1 CPT: growth inhibition of DT40 Tdp1-/-;hTDP1 cells with camptothecin (screen for TDP1 inhibitors) | Potency, µM (top dose mostly 46.2 µM), actives largely listed as inhibitors | chicken DT40 Tdp1-/-;hTDP1 cells + 20 nM CPT, ATP luminescence, 48 h | 420,000 compounds, 12% hits; also: nearly all actives have a fitted effect of over 55% in size
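Chicken DT40 Tdp1-/- cells stably complemented with human TDP1 were seeded at 400 cells/well in medium containing 20 nM camptothecin, exposed to pin-transferred compounds, and grown at 37 °C for at least 48 hr. Viability was read as ATP luminescence.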
IL-1B inflam inh: blocks inflammasome-driven IL-1 beta release. 360,000 compounds, 4.7% hits. THP-1 LPS/ATP IL-1B secretion, AlphaLISA, 16 h; hits give low values. activity change, % at 57.5 µM; in the data active = activity change below about -50%; inconclusive = mostly about -30% to -49%
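Secreted IL-1B measured by AlphaLISA bead assay after 16 h compound exposure of THP-1 cells; compounds (final up to 57.5 uM) added 1 h before LPS (250 ng/mL) and ATP (1.25 mM) stimulation; lower signal means less secretion.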
TGFb SMAD3 inh: blocks TGF-b signaling; HepG2 CAGA-GFP TGF-b/SMAD3 reporter, GFP fluorescence, 18 h; TGF-beta stimulated, 500 pg/mL final; Potency, µM (highest dose often 46.1 µM), usual class: inhibitors; 410,000 compounds, 1.2% hits; AID 588855; also: nearly all actives have a fitted effect of over 65% in size
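Using HEPG2 CAGA-GFP reporter cells at 1000 cells/well, we pinned test compounds, stimulated with recombinant TGF-beta (500 pg/mL final) and measured total well GFP after 18 h.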
TGFb confirm: TGF-b pathway inhibition, cherry-pick retest. Potency, µM (series often up to 46.1 µM), most hits filed as inhibitors. HepG2 CAGA-GFP TGF-b reporter, GFP fluorescence, 18 h; cells stimulated with TGF-beta, 500 pg/mL. shares compounds with TGFb SMAD3 inh. AID 720534. 1,600 compounds, 63% hits; also: nearly all actives have a fitted effect of over 65% in size
HepG2 tox-2: HepG2 cytotoxicity, TGF-b inhibitor counterscreen. AID 720535. HepG2 CAGA-GFP viability, ATP luminescence, 18 h; cells stimulated with TGF-beta, 500 pg/mL. Potency, µM (doses to about 46.1 µM), hits mostly inhibitors. shares compounds with TGFb SMAD3 inh. 1,600 compounds, 27% hits; also: nearly all actives have a fitted effect of over 70% in size
TGFb CCL64 inh: blocks TGF-b signaling in CCL64 reporter cells | 1,600 compounds, 41% hits | Potency, µM (doses to about 46.1 µM), usual class: inhibitors | CCL64 CAGA-GFP reporter, TGF-b stimulated, GFP fluorescence, 18 h | shares compounds with TGFb SMAD3 inh; also: nearly all actives have a fitted effect of over 65% in size
TGFb COP inh: validation of TGF-b inhibitors in HepG2 COP promoter reporter | shares compounds with TGFb SMAD3 inh | HepG2 COP-GFP TGF-b reporter, GFP fluorescence, 18 h; cells stimulated by added recombinant TGF-beta | Potency, µM (top dose mostly 46.1 µM), hits mostly inhibitors | 1,600 compounds, 3% hits | AID 720537; also: nearly all actives have a fitted effect of over 70% in size
A number is an active result; n = inactive; u = inconclusive; x = not tested or not shown; [ ] = remark or other dose. Unless noted, calls follow the shape of the dose curve; as a rule, active = well fitted curve in the direction sought with a large enough effect; inconclusive = small, poorly fitted or top-dose-only effect, or another doubt; inactive = no such curve, though single readings can be large; an effect the other way counts as inactive or inconclusive.

SMILES | TDP1 block | DT40 TDP1 no CPT | HepG2 tox-1 | DT40 TDP1 CPT | IL-1B inflam inh | TGFb SMAD3 inh | TGFb confirm | HepG2 tox-2 | TGFb CCL64 inh | TGFb COP inh
O=C(NCCCN1CCOCC1)c1cccc(S(=O)(=O)Nc2ccc(F)cc2)c1 | n | n | n | n | n | n | x | x | x | x
ClCCl | n | x | x | x | x | x | x | x | x | x
Cc1ccc(-n2nc3c(=O)n(CCCC(=O)NCc4ccco4)nc(C)c3c2C)cc1 | n | n | n | u | n | n | x | x | x | x
CCNc1nc(N)c(C(=O)c2ccc(Cl)s2)s1 | n | n | n | n | -96 | 13µM | 6.5µM | u | u | n
O=C(CSc1nc(-c2ccc(Cl)cc2)cs1)Nc1cccc([N+](=O)[O-])c1 | n | 16µM | n | u | n | 10µM | u | u | n | n
Nc1c([N+](=O)[O-])c(=O)oc2ccccc12 | n | n | n | n | n | n | x | x | x | x
CC(C)C[C@H]1CN([C@@H](Cc2ccc(O)cc2)CN2CCC[C@@H]2CN2C(=S)NC[C@@H]2Cc2ccccc2)C(=S)N1CC1CCCCCC1 | x | 21µM | n | u | n | 10µM | u | n | u | n
NC1=C(Br)C(=O)c2ncccc2C1=O | x | 1.6µM | 2.8µM | 0.65µM | -98 | 2.8µM | 1.2µM | 3.3µM | 4.6µM | 4.6µM
CN(CC(=O)Nc1ccccc1Br)C(=O)COc1cccc2c1OC(C)(C)C2 | x | n | n | n | n | n | x | x | x | x
CCCCN(C(=O)Cc1ccc(S(=O)(=O)N2CCOCC2)s1)c1c(N)n(CCCC)c(=O)[nH]c1=O | n | n | n | n | n | u | n | n | n | n
CC[C@]12c3[nH]c4cc(CCC(=O)N(C)C)ccc4c3CCN1C(=O)[C@@H](CC(=O)NCCC1=CCCCC1)C[C@@H]2C(=O)N1CCN(C(=O)C2CC2)CC1 | n | u | n | u | u | n | x | x | x | x
O=[N+]([O-])c1cccc(NC(=S)Nc2nc(-c3ccccc3Cl)cs2)c1 | n | 18µM | n | u | -59 | 3.5µM | 3.7µM | 6.5µM | 6.5µM | n
Cc1cc(CNC(=O)[C@@H]2C[C@H]2[C@@H](NP(=O)(c2ccccc2)c2ccccc2)c2ccccc2)nn1C | n | x | x | x | x | x | x | x | x | x
CN(C)S(=O)(=O)c1ccc(Cl)c(NC(=O)CN2CCC(Cc3ccccc3)CC2)c1 | n | u | n | u | n | u | 13µM | u | u | n
CCCN(CCC)Cc1c(C(=O)N/N=C/C(C)=C\c2ccco2)nnn1-c1nonc1N | n | 16µM | n | 21µM | -60 | 7.9µM | 5.2µM | u | u | n
CCC(C)Sc1ccc([C@H]2N[C@@](C)(C(=O)OC)[C@H]3C(=O)N(CC)C(=O)[C@@H]23)cc1OC (some centres undefined) | n | u | n | u | n | n | x | x | x | x
Cc1c(C(=O)Nc2nonc2-c2ccc(F)cc2)oc2ccc(F)cc12 | n | u | n | u | n | 11µM | 13µM | u | u | n
C/C(=N\Nc1ccc2nncn2n1)c1ccco1 | n | n | n | n | n | n | x | x | x | x
CC(C)C[C@H]1CNC(=S)N1CC1CCCN1C[C@H](Cc1ccccc1)N1C[C@H](Cc2ccc(O)cc2)N(CC2CCCCCC2)C1=S (some centres undefined) | x | u | n | u | -67 | 6.3µM | 15µM | u | 5.8µM | n
COc1cc2c(cc1NC(=O)COc1ccc(Br)cc1C)oc1ccccc12 | n | n | n | n | x | n | x | x | x | x
COc1ccc2c(c1)c1c(c(=O)n(Cc3ccccc3)c(=O)n1Cc1cc(C)ccc1C)n2C | n | n | n | n | x | n | x | x | x | x
CCC(C)Sc1ccc([C@@H]2[C@@H]3C(=O)N(CC)C(=O)[C@@H]3[C@]3(C(=O)OC)CCCCN23)cc1OC (some centres undefined) | n | u | n | u | n | u | u | n | n | n
Cc1cc(Cl)n2c(nc3ccccc32)c1C#N | n | 0.46µM | n | 0.41µM | -100 | 1.8µM | 1.2µM | 5.2µM | 1.5µM | 26µM
CCOC(=O)N1CCN(C(=O)CN(c2ccccc2F)S(=O)(=O)c2ccc(C)cc2)CC1 | n[12.3 µM] | u | n | u | x | n | x | x | x | x
CCc1ccc(-n2c(C)nnc2SCc2nc(-c3ccc(OC)cc3)no2)cc1 | n | u | n | u | x | n | x | x | x | x
SMILES | TDP1 block | DT40 TDP1 no CPT | HepG2 tox-1 | DT40 TDP1 CPT | IL-1B inflam inh | TGFb SMAD3 inh | TGFb confirm | HepG2 tox-2 | TGFb CCL64 inh | TGFb COP inh
CS(=O)(=O)c1ccc2nc(NC(=O)c3ccccc3)sc2c1 | x | u | n | n | n | n | x | x | x | x
CCOc1ccc(N2CC(C(=O)Nc3cccc(C(=O)NC4CC4)c3)CC2=O)cc1 (centres undefined) | n | n | n | n | n | n | x | x | x | x
COc1ccc2c(c1)CCCC21NC(=O)N(CC(=O)N2CC(C)OC(C)C2)C1=O (centres undefined) | n | n | n | n | n | n | x | x | x | x
COc1ccc(Br)cc1CNC(=O)c1nn(-c2ccc(C)cc2)c(=O)c2c1c1ccccc1n2C | n | n | n | n | x | n | x | x | x | x
O=C(CN(CC1CCCO1)C(=O)CNS(=O)(=O)c1ccc(Cl)cc1)NC1CCCC1 (centres undefined) | n[0.0935 µM] | n | n | n | n | n | x | x | x | x
O=C(Nc1cccc(-c2csc(Nc3ccc(Cl)cc3)n2)c1)c1cc([N+](=O)[O-])cc(C(F)(F)F)c1 | n | 18µM | n | 18µM | n | 20µM | 8.2µM | u | 5.8µM | n
O=C(NN=Cc1cccc([N+](=O)[O-])c1)c1cc(-c2cccnc2)nc2ccccc12 | n | u | n | u | n | n | x | x | x | x
CCCCC(CC)C(=O)Nc1ncc([N+](=O)[O-])s1 (centres undefined) | n | u | n | u | -79 | 11µM | 7.3µM | u | u | n
Cc1ccc(N(CC(=O)Nc2ccc(Br)c(C)c2)S(=O)(=O)c2cccs2)cc1 | n | n | n | u | x | n | x | x | x | x
Cc1ccc(S(=O)(=O)N2CCCCC2)cc1C(=O)OC1CCCCC1=O (centres undefined) | n[0.505 µM] | n | n | n | n | u | u | n | n | n
